# Imprint erasure – induces erasure of genomic imprints in mouse ES cells; mouse ES Peg3-LacZ reporter, beta-gal luminescence, 40 h; Potency, µM (highest dose often 60.7 µM), for inactives: at the highest dose activity change, positive = activation, usual class: activators; 110,000 tested, 0.02% active; AID 1948
#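 Readout: BetaGlo luminescence (5 min, room temp) for LacZ from the normally silent maternal Peg3 allele in female Peg3LacZ-Neo ES cells. Cells 300/well, 40 h, 37C, 5% CO2. Data normalized per plate to negative controls.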
# FLuc inh – inhibitors of firefly luciferase. P08659. Potency, µM (doses to about 57.1 µM), without a hit: top-dose activity change, negative = inhibition, most hits filed as inhibitors. purified firefly luciferase, luminescence, 8 min. 72,000 tested, 2.2% active; further: on the % scale 0 is the no-effect control and ±100 the full control effect; nearly all actives have a fitted effect of over 40% in size
# Target sequence (P08659 whole entry, looked up): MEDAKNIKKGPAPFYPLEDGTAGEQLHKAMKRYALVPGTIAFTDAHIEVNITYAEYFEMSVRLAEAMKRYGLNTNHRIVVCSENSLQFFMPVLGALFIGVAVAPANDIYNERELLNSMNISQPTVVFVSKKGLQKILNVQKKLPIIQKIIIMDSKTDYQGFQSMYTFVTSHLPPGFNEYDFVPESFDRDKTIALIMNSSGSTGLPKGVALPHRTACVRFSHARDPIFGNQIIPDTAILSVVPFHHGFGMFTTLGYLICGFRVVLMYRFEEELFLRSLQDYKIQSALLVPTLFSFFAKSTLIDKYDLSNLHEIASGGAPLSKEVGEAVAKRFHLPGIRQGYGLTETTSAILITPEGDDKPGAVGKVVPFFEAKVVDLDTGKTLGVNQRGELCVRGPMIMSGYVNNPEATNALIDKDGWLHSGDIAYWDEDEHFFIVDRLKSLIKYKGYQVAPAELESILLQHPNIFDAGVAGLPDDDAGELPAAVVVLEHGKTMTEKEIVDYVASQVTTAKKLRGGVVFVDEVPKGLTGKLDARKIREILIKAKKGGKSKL
#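 Compounds were tested as concentration series (qHTS) against purified P. pyralis luciferase with luciferin and 10 uM ATP in 50 mM imidazole pH 7.2, 50 mM KCl, 7 mM MgCl2, 0.01% Tween 20, 0.05% BSA. Luminescence was read after 8 min at ambient temperature.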
# p53ts 39C tox – p53ts cell cytotoxicity, nonpermissive temperature | 130,000 tested, 1.5% active | Potency, µM (highest dose often 46.1 µM), for the others: top-dose activity change, negative = cell killing, usual class: cytotoxic | H1299-p53A138V viability at 39C, ATP luminescence, 24 h; further: on the % scale 0 is the no-effect control and ±100 the full control effect; nearly all actives have a fitted effect of over 55% in size
# p53ts 32C tox – kills p53ts cells at the permissive temperature; H1299-p53A138V at 32C, ATP luminescence viability, 24 h; Potency, µM (series often up to 46.1 µM), for inactives: top-dose activity change, negative = cytotoxicity, actives largely listed as cytotoxic; 130,000 tested, 0.93% active;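 further: 0% = DMSO and -100% = full killing by reference compound; nearly all actives have a fitted effect of over 55% in size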
#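 ATP-content luminescence (ATPlite) read-out after 24 h compound exposure at 32C in H1299-p53A138V cells (600/well). Tested up to 46 uM. Normalized to DMSO (0%) and 100 uM tamoxifen (100% killing); Hill-fit AC50.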
# IkB sig inh – IkB pathway inhibition in ABC-DLBCL cells | ABC-DLBCL IkBa-CBG/CBR dual luciferase ratio, 4 h; response scale: scaled: untreated 0%, proteasome inhibitor 100% | Potency, µM (top dose mostly 57.1 µM), inactives show top-dose IkBa stabilization activation | 110,000 tested, 0.04% active; active means well fitted curve in the direction sought with a large enough effect in the signal ratio, not every such curve was filed as active; inconclusive means small, poorly fitted or top-dose-only effect, or a change in a side signal; the % refers to the signal ratio;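 further: the direction sought is a rising ratio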
#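 Curves were fitted separately to fusion (green), unfused (red) and ratio luminescence, then classed by r2, magnitude and activity. Cells: OCI-Ly3, 4 h compound plus doxycycline at 37C; 10 uM MG-132 defined full response.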
# The depositor's hits bear a star; ? = inconclusive; / = no result given; [ ] = dose if it differs, or a comment. Compounds with a hit are over-represented: about 2.4% of the library has one in this group of screens. Unless noted, the call rests on the fitted dose curve; in most records, active means well fitted curve in the direction sought with a large enough effect; inconclusive means small, poorly fitted or top-dose-only effect, or another doubt; inactive means no such curve, though single readings can be large; an effect the other way counts as inactive or inconclusive. Potency means the concentration at half of the fitted maximal effect.
SMILES,Imprint erasure,FLuc inh,p53ts 39C tox,p53ts 32C tox,IkB sig inh
CCCN1Cc2cccc(C(=O)Nc3ccc4c(c3)OCO4)c2C1=O,-16%,-2%,1%,-6%,-2%
COC1=CC(=O)C(C(=O)c2ccccc2)=CC1=O,18%,/,?,?,/
Cc1ccc(S(=O)(=O)Nc2cccc(-c3ccc(N4CCCC4)nn3)c2)c(C)c1,-8%[10.9 µM],/,-5%,7%,0%
Cc1ccc(C)c(N2CCN(C(=O)C3CCCN(S(=O)(=O)c4ccc5c(c4)oc(=O)n5C)C3)CC2)c1 (stereo not given),-21%[10.9 µM],/,-10%,-4%,?
COc1ccc(C(=O)Nc2cc(OC)ccc2OC)cc1,-13%,20µM*,?,?,?
COc1ccc(-c2noc(CNC(=O)c3ccco3)n2)cc1,-13%[10.9 µM],/,18%,2%,-2%
CCC(C)Nc1ncnc2c1cnn2-c1ccc(F)cc1 (stereo not given),-9%[10.9 µM],/,7.9µM*,?,?
CCN(CC)[C@@H](C)C(=O)N1c2ccccc2Sc2ccccc21,/,1%,/,/,3%
CCOc1cc(-c2ccc(OC(=O)c3ccc(C)cc3)c(OC)c2)cc(=O)c2c(C)oc(C)c12,-39%[10.9 µM],/,76%,-23%,1%
CCc1ccc(NC(=O)Nc2cccs2)cc1,-20%,4µM*,?,?,5%
Nc1cccc2cc(S(=O)(=O)Nc3ccc(C(=O)O)cc3)ccc12,-2%[10.9 µM],4%[11.4 µM],2%[9.22 µM],4%[9.22 µM],-1%[11.4 µM]
CC(=O)Nc1ccc(NC(=O)c2oc3ccc4c(c3c2C)C(=O)CC(C)(C)O4)cc1,-10%[10.9 µM],/,?,?,?
O=C(NCCCN1CCN(c2cccc(Cl)c2)CC1)c1cnn(-c2ccc(F)cc2)c1-n1cccc1,-10%[10.9 µM],/,2.5µM*,?,3%
O=C1C(=O)N(C2CCN(S(=O)(=O)c3ccccc3)CC2)CCN1Cc1ccccc1,5%[10.9 µM],/,-17%,-1%,-1%
COC(=O)CN1C(=O)C(C)(C)c2cc(S(=O)(=O)NCc3ccc(Cl)cc3)ccc21,-6%[10.9 µM],/,-25%,-2%,0%
CCc1nnc(NC(=O)c2ccc(S(=O)(=O)N(CC(C)C)CC(C)C)cc2)o1,-21%,0%,13µM*,-3%,2%
CC(=O)[C@]1(O)CC[C@@H]2[C@H]3C[C@@H](C)C4=CC(=O)CC[C@@]4(C)[C@H]3[C@@H](O)C[C@]21C,/,2%[11.4 µM],15%[9.22 µM],0%[9.22 µM],?
COc1ccc(NC(=O)c2ccc3c(=O)n4nc(Nc5ccccc5C)sc4nc3c2)cc1,-9%[10.9 µM],/,-22%,-29%,-1%
CCc1ccc2occ(CC(=O)Nc3c(C(=O)Nc4ccc(Cl)cc4)oc4ccccc34)c2c1,-15%[10.9 µM],/,-25%,1%,-1%
CCOC(=O)c1cc(-c2ccccc2)n(CCCC(=O)Nc2cc(C)ccc2OC)c1C,-18%[10.9 µM],/,23%,9%,-1%
CCC(C)OC(=O)/C(C#N)=C\c1ccc(-c2cccc(C(F)(F)F)c2)o1 (stereo not given),-9%[10.9 µM],/,-4%,1%,-2%
CCC(C(=O)NC1CCCCC1)n1c(SCc2cccc(C)c2)nc2ccncc21 (stereo not given),-4%[10.9 µM],/,10µM*,13µM*,1%
O=c1c2c3c(sc2ncn1/N=C/c1ccco1)CCCC3,-7%,-19%,-15%,?,0%
O=C(CCS(=O)(=O)c1nc(-c2ccc3c(c2)OCO3)cc(C(F)(F)F)n1)Nc1ccccc1C(F)(F)F,4%[10.9 µM],/,7.9µM*,?,-3%
Cn1cccc1-c1nc2ccc(NC(=O)c3cccs3)cc2[nH]1,-22%,-24%,1%,-12%,?
SMILES,Imprint erasure,FLuc inh,p53ts 39C tox,p53ts 32C tox,IkB sig inh
COc1ccc(-c2noc(-c3ccccc3C(=O)Nc3cccc(OC)c3)n2)cc1,-23%,?,-22%,-5%,?
c1ccc(-c2ccccc2-c2nc(-c3cccnc3)no2)cc1,-17%,2%,-2%,7%,?
CN(C)c1ccc(N/C=C/C(=O)c2ccc(F)cc2)cc1,-67%,0.63µM*,?,?,5%
CCCCNc1ncnc2c1cnn2-c1ccccc1,-16%,13µM*,?,?,?
Cc1cc(=O)[nH]c2nnc(SCC(=O)Nc3ccc(F)cc3F)n12,13%[10.9 µM],/,6%,12%,4%
Oc1c(I)cc(Cl)c2cccnc12,-31%,0%[25.5 µM],7.9µM*,?,?

# Assay outcomes from PubChem.
